Source: PubChem BioAssay
HTT prom inh: Primary qHTS for Identification of Small Molecule Inhibitors of Huntingtin Promoter Activity | Potency, µM (top dose mostly 57.5 µM), for the others: at the top dose activity change, negative = inhibition, usual class: inhibitors | HEK293 HTT promoter firefly luciferase reporter, 24 h | hit rate 0.93% among 48,000; further: potency means the concentration at half of the fitted maximal effect; nearly all actives have a fitted effect of over 50% in size
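HEK293 cells carrying firefly luciferase reporters were seeded at 2,500 per well in Opti-MEM and cultured for 24 h. They were then treated with compounds at up to 57.5 uM final for 24 h at 37 degrees C before Dual-Glo luminescence readout.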
HTT-AS act: Primary qHTS for Identification of Small Molecule Activators of Huntingtin-Antisense Promoter Activity | Potency, µM (series often up to 57.5 µM), without a hit: top-dose activity change, positive = activation, usual class: activators | HEK293 HTT-AS promoter firefly luciferase reporter, 24 h; response scale: percent change from vehicle, -100% = no light | hit rate 0.24% among 48,000; further: potency means the concentration at half of the fitted maximal effect; nearly all actives have a fitted effect of over 55% in size
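Quantitative HTS used concentration series of up to 57.5 uM final on HEK293 luciferase reporter cells, 24 h at 37 degrees C. Readout was Dual-Glo firefly luminescence.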
OvCa metastasis: Primary qHTS assay for Inhibitors of ovarian cancer metastasis using an organotypic tumor microenvironment (TME) model. hit rate 0.1% among 46,000. Potency, µM (highest dose often 45.8 µM), inactives show top-dose activity change, negative = inhibition, hits mostly inhibitors. SKOV3ip1-GFP adhesion/invasion on 3D omental model, fluorescence;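 further: potency means the concentration at half of the fitted maximal effect; plate controls were DMSO wells for no effect and tomatine positive control wells for full effect; nearly all actives have a fitted effect of over 65% in size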
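qHTS, 4-pt dose (0.36-46 umol/L); SKOV3ip1-GFP, 1,200 cells/well, no FBS; primary omental fibroblast/mesothelial co-culture 48 h pre-grown; 2 h RT + 16 h 37 C; PBS wash, 4% PFA; GFP count 488/509 nm.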
GPR32 ag: qHTS for Agonists of Human Resolvin D1 Receptor DRV1 | Probable G-protein coupled receptor 32 (Homo sapiens), O75388 | CHO-K1 GPR32 beta-arrestin PathHunter luminescence, 90 min; zero percent set by DMSO-only wells | activation, % at 76.9 µM | hit rate 2.5% among 48,000;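 active means activation of at least 60% and not above a set upper limit, about 1 call in 100 departs from these limits; inconclusive means activation of 40% to 60%, or above that upper limit; inactive means activation under 40%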; further: 0% is about no effect
Target sequence (O75388 whole entry, looked up): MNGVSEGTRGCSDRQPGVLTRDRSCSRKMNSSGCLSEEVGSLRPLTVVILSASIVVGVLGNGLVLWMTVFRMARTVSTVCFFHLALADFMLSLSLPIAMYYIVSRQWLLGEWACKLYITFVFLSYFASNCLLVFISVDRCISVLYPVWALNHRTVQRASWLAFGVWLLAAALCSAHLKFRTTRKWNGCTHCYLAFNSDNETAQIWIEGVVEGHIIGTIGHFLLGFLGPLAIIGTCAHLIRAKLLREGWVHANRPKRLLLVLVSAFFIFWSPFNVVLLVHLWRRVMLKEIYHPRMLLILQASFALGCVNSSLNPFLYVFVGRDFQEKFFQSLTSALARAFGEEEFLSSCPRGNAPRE
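PathHunter enzyme-fragment complementation, CHO-K1 GPR32 stable line; 2,500 cells/well, overnight attach; cpd 90 min 37 °C 5% CO2; detection reagent 1 h RT; chemiluminescence. DMSO = EC0.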
NTMT1 inh: Primary qHTS for Inhibitors of N-terminal methyltransferase 1 (NTMT1): MTaseGlo Assay; N-terminal Xaa-Pro-Lys N-methyltransferase 1 (Homo sapiens), Q9BV86; NTMT1 MTase-Glo SAH luminescence, purified enzyme; Potency, µM (titrated, usually from 114 µM), for inactives: at the top dose activity change, negative = inhibition, most hits filed as inhibitors; hit rate 2.5% among 59,000; AID 1645870, 2021;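 further: potency means the concentration at half of the fitted maximal effect; plate controls were DMSO vehicle for no effect and no enzyme for full effect; nearly all actives have a fitted effect of over 65% in size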
Target sequence (Q9BV86 whole entry, looked up): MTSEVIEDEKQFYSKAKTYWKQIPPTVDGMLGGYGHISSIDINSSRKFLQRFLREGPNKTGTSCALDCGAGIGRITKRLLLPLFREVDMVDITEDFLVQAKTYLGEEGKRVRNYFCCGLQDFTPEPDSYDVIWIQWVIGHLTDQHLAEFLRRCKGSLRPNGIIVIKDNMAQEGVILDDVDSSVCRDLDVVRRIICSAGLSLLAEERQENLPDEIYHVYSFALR
* hit, by the source's call; ! = not active in a repeat; [ ] = remark or other dose. In the library only some 4.5% were active in any assay of this set; here they are far more common. Unless noted, the call rests on the fitted dose curve; in most records, active means well fitted curve in the direction sought with a large enough effect; inconclusive means small, poorly fitted or top-dose-only effect, or another doubt; inactive means no such curve, though single readings can be large; an effect the other way counts as inactive or inconclusive.

`COc1ccc(-c2nnc(Nc3ccc(OCC(N)=O)cc3)c3ccccc23)cc1` gave OvCa metastasis -27.9% and GPR32 ag 9.6.
Screening Cc1cc(C)c(NC(=O)CCN2CCCCC2)c(C)c1 returned HTT prom inh 0.5%, HTT-AS act 0.1%, OvCa metastasis -12.9%, GPR32 ag -0.8 and NTMT1 inh -15.0%.
`CN(C)S(=O)(=O)N(CC(=O)NCCSc1ccc(Cl)cc1)c1ccccc1` gave HTT prom inh -16.6%, HTT-AS act -19.3%, OvCa metastasis inactive, GPR32 ag 69.9* and NTMT1 inh -2.3%.
For Cc1cccc(NC(=O)CSc2nc3ccc(NC(=O)c4cccs4)cc3s2)c1 the results were HTT prom inh -2.2%, HTT-AS act -12.7%, OvCa metastasis 0.6%, GPR32 ag 64.3* and NTMT1 inh -7.8%.
Screening COc1ccc(NC(=O)CSc2nnc(-c3ccc(OC)cc3)s2)cc1 returned HTT prom inh inconclusive, HTT-AS act -45.3%, OvCa metastasis 3.6%, GPR32 ag -4.6 and NTMT1 inh 13.2%.
CN(C)c1ccc(C(=C2C=CC(=[N+](C)C)C=C2)c2ccccc2)cc1 was read as HTT prom inh inconclusive, HTT-AS act -96.0%, GPR32 ag 95.0* and NTMT1 inh 22.4µM*.
NCCS was read as HTT prom inh 14.1%, HTT-AS act 3.9%, GPR32 ag -14.5 and NTMT1 inh 31.6µM*.
Cc1ccc(/C=C/C(=O)Nc2ccc(S(N)(=O)=O)cc2)o1 was read as HTT prom inh 7.3%, HTT-AS act 10.7%, OvCa metastasis 10.0%, GPR32 ag 12.3 and NTMT1 inh inconclusive.
COc1ccc(N2CCN(CC(O)COc3ccc(C(C)C)c(C)c3)CC2)cc1 (stereo not given) was read as HTT prom inh -20.4%, HTT-AS act 14.3%[11.5 µM], OvCa metastasis -2.8%, GPR32 ag 104.4* and NTMT1 inh inconclusive.
Screening CC(=O)Nc1ccc2nc(SCCOc3ccccc3Cl)sc2c1 returned HTT prom inh -11.0%, HTT-AS act -5.4%, OvCa metastasis 2.5%, GPR32 ag 69.4* and NTMT1 inh 22.5%.
`Cc1c(Cl)cccc1NS(=O)(=O)c1ccc(NS(=O)(=O)c2ccc3c(c2)OCCO3)cc1` gave HTT prom inh -27.8%, HTT-AS act -33.9%, OvCa metastasis 26.9%, GPR32 ag 68.2* and NTMT1 inh 0.6%.
For Cc1ccc(NC(=O)CSc2nc(-c3cccs3)nc3cc(=O)[nH]n23)cc1 the results were OvCa metastasis inactive and GPR32 ag 99.1*.
For COc1ccc(CCNC(=O)c2c(C)oc3nc(C)nc(N4CCOCC4)c23)cc1OC the results were HTT prom inh 2.2%, HTT-AS act -2.3%, OvCa metastasis -3.6%, GPR32 ag -5.0 and NTMT1 inh -1.6%.
Screening NC(=O)C1CCN(c2ncc(-c3cccc(N4CCCC4)c3)s2)CC1 returned NTMT1 inh 1.5%.
Screening CCN(c1ccc(C)cc1)S(=O)(=O)c1nnc(NC(=O)c2cccs2)s1 returned HTT prom inh inconclusive, HTT-AS act -33.7%, OvCa metastasis inactive, GPR32 ag 84.6* and NTMT1 inh 13.7%.
For O=C(Nc1ccc2nc(SCC(=O)N3CCOCC3)sc2c1)c1cccc(F)c1 the results were HTT prom inh -22.3%, HTT-AS act -13.7%, OvCa metastasis inactive, GPR32 ag -6.8 and NTMT1 inh 0.0%.
For N#Cc1c(-n2ncnc2-c2ccccc2C(F)(F)F)sc2c1CCCCC2 the results were HTT prom inh 1.12µM*, HTT-AS act -53.0%, OvCa metastasis -21.5%, GPR32 ag -12.6 and NTMT1 inh -1.9%.
Cc1nn(Cc2ccc(Cl)c(Cl)c2)c(C)c1NC(=O)c1noc2c1CCc1ccccc1-2 was read as OvCa metastasis -3.6% and GPR32 ag 33.7.
`CC(C)(C)c1ccc(OCCOCCn2c(-c3ccc(Cl)cc3)nc3ccccc3c2=O)cc1` gave HTT prom inh -3.9%, HTT-AS act 3.3%, OvCa metastasis -8.7%, GPR32 ag -7.6 and NTMT1 inh -7.1%.
`CC(C)(C)c1cnc(CSc2cnc(NC(=O)C3CCNCC3)s2)o1` gave HTT prom inh inconclusive, HTT-AS act -43.0%, OvCa metastasis 12.2% and NTMT1 inh 50.1µM*!.
`COC(=O)c1ccc(NS(=O)(=O)c2ccc(-n3cccn3)cc2)cc1` gave HTT prom inh -17.0%, HTT-AS act -18.5%, OvCa metastasis 3.8%, GPR32 ag -6.7 and NTMT1 inh 17.2%.
For Cc1noc2ncnc(NCCc3ccccc3)c12 the results were HTT prom inh 14.1µM*, HTT-AS act -61.1%, OvCa metastasis 8.5%, GPR32 ag inconclusive and NTMT1 inh 11.4%.
For COc1cccc(CNC(=O)c2c(C)nn(-c3cccc(C)c3)c2-n2cccc2)c1 the results were HTT prom inh inconclusive, HTT-AS act -20.7%, OvCa metastasis -14.0%, GPR32 ag -9.5 and NTMT1 inh -1.9%.
For O=C(NCCO)c1ccc(-c2nnc(Nc3ccc(OC(F)(F)Cl)cc3)c3ccccc23)cc1 the results were HTT prom inh inconclusive, HTT-AS act -49.1%, OvCa metastasis inactive, GPR32 ag 66.2* and NTMT1 inh 9.4%.
`CCOC(=O)c1c(C)[nH]c(CCC(=O)Nc2ccccc2OCC)c1C` gave HTT prom inh -10.3%, HTT-AS act -10.3%, OvCa metastasis inactive, GPR32 ag -15.6 and NTMT1 inh 9.6%.
CN(C)c1ccc(C(=C2C=CC(=[N+](C)C)C=C2)c2ccc(N(C)C)cc2)cc1 was read as HTT prom inh inconclusive, HTT-AS act -79.3%, OvCa metastasis inconclusive, GPR32 ag -78.5 and NTMT1 inh 20µM*.
For Cc1cc(C)cc(NS(=O)(=O)c2ccc(-n3cccn3)cc2)c1 the results were HTT prom inh inconclusive, HTT-AS act -34.6%, OvCa metastasis 0.8%, GPR32 ag 7.1 and NTMT1 inh -0.9%.
Cc1cc(N2CCN(C)CC2)nc2ccc(NC(=O)Nc3ccc(F)cc3)cc12 was read as HTT prom inh 24.8%, HTT-AS act 9.2%, OvCa metastasis inactive, GPR32 ag 30.1 and NTMT1 inh inconclusive.
`COC(=O)c1cc(NC(=O)c2ccc3c(c2)NC(=O)c2ccccc2S3)cc(C(=O)OC)c1` gave HTT prom inh -19.8%, HTT-AS act -9.5%, OvCa metastasis inactive, GPR32 ag -18.4 and NTMT1 inh inconclusive.
